The results in this text go back to ChEMBL document CHEMBL1961873, “Compounds: GSK PKIS; Assays: Nanosyn kinase panel” (2012).

Structures are written as SMILES.

The target in test [1] is Dual specificity protein kinase CLK3 (Homo sapiens) (UniProt P49761). To be noted: at 1 µM.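 Also: each value is the mean inhibition of CLK3.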
The target in test [2] is Dual specificity tyrosine-phosphorylation-regulated kinase 1A (Homo sapiens) (UniProt Q13627). The settings on record: at 0.1 µM.
For test [3] the target is unchanged. The settings on record: at 1 µM.
Test [4] deals with Dual specificity tyrosine-phosphorylation-regulated kinase 1B (Homo sapiens) (UniProt Q9Y463). To be noted: at 0.1 µM.
Dual specificity tyrosine-phosphorylation-regulated kinase 1B (Homo sapiens), sequence (Q9Y463 whole entry, looked up): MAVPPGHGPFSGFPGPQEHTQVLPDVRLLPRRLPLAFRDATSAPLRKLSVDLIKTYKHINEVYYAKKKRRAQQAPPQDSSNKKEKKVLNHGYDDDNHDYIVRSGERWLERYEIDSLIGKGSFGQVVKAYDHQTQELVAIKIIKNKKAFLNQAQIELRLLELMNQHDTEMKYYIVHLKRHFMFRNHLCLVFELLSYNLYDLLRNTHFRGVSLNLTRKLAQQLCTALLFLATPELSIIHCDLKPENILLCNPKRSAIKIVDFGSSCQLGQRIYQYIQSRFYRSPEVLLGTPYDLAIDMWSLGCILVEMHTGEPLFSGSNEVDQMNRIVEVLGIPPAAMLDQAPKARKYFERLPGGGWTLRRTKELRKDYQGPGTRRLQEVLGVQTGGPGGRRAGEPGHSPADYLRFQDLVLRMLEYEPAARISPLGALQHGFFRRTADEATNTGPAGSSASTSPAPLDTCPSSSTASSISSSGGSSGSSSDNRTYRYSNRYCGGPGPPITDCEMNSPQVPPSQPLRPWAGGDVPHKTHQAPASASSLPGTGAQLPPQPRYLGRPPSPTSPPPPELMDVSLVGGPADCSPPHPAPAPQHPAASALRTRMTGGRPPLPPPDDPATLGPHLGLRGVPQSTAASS
Test [5] has the same target. To be noted: at 1 µM.
Test [6] addresses T1, Dual specificity tyrosine-phosphorylation-regulated kinase 2 (Homo sapiens) (UniProt Q92630).
T1 sequence (whole entry): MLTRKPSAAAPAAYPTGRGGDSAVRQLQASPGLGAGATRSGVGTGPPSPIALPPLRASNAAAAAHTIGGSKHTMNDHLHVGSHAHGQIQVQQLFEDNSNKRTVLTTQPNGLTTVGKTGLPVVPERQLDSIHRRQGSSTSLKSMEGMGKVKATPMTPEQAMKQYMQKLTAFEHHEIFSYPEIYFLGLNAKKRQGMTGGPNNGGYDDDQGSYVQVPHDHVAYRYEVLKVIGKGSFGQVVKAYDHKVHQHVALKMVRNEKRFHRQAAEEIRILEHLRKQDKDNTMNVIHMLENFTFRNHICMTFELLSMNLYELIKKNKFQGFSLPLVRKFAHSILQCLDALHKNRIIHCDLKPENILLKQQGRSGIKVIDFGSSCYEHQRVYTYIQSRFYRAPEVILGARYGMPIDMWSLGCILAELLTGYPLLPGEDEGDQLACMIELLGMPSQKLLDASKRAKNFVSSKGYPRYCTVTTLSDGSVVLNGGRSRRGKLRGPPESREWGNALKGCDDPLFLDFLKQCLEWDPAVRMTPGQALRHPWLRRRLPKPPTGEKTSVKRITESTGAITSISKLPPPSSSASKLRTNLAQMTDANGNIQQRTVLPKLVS
To be noted: at 0.1 µM.

The target in test [7] is T1, Dual specificity tyrosine-phosphorylation-regulated kinase 2 (Homo sapiens). To be noted: at 1 µM.
The target of test [8] is Glycogen synthase kinase-3 alpha (Homo sapiens) (UniProt P49840). The settings on record: at 0.1 µM.
Glycogen synthase kinase-3 alpha (Homo sapiens), sequence (P49840 2-483 limits assumed): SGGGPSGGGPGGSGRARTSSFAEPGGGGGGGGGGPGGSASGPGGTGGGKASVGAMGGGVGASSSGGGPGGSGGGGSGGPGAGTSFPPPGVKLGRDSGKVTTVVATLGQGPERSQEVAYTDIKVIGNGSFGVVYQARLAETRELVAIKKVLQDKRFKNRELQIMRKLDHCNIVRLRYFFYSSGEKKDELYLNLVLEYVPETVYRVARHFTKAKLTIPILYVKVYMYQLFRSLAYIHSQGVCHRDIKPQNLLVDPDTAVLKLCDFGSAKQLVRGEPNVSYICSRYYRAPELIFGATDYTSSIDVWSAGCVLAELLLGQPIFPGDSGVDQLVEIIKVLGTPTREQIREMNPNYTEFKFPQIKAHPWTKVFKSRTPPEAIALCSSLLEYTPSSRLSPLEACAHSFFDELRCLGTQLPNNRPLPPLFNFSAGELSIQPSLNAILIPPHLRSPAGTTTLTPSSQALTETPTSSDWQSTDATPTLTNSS
Test [9] shares this target. The settings on record: at 1 µM.
In test [10] the target is Glycogen synthase kinase-3 beta (Homo sapiens) (UniProt P49841). To be noted: at 0.1 µM.
Glycogen synthase kinase-3 beta (Homo sapiens), sequence (P49841 whole entry, looked up): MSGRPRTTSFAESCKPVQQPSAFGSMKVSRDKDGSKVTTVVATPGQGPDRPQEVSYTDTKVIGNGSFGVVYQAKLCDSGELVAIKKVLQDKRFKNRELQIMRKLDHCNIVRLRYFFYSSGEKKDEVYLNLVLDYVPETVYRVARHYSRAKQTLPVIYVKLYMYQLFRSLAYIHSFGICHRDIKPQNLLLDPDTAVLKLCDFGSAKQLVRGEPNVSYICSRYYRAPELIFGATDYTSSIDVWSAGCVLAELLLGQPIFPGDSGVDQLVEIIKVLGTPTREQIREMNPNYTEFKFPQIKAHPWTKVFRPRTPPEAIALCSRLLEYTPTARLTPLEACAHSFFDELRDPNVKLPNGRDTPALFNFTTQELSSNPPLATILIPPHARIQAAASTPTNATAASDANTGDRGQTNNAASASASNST
The target is the same in test [11]. To be noted: at 1 µM.
Test [12] deals with Homeodomain-interacting protein kinase 1 (Homo sapiens) (UniProt Q86Z02). The settings on record: at 0.1 µM.
Homeodomain-interacting protein kinase 1 (Homo sapiens), sequence (Q86Z02 whole entry, looked up): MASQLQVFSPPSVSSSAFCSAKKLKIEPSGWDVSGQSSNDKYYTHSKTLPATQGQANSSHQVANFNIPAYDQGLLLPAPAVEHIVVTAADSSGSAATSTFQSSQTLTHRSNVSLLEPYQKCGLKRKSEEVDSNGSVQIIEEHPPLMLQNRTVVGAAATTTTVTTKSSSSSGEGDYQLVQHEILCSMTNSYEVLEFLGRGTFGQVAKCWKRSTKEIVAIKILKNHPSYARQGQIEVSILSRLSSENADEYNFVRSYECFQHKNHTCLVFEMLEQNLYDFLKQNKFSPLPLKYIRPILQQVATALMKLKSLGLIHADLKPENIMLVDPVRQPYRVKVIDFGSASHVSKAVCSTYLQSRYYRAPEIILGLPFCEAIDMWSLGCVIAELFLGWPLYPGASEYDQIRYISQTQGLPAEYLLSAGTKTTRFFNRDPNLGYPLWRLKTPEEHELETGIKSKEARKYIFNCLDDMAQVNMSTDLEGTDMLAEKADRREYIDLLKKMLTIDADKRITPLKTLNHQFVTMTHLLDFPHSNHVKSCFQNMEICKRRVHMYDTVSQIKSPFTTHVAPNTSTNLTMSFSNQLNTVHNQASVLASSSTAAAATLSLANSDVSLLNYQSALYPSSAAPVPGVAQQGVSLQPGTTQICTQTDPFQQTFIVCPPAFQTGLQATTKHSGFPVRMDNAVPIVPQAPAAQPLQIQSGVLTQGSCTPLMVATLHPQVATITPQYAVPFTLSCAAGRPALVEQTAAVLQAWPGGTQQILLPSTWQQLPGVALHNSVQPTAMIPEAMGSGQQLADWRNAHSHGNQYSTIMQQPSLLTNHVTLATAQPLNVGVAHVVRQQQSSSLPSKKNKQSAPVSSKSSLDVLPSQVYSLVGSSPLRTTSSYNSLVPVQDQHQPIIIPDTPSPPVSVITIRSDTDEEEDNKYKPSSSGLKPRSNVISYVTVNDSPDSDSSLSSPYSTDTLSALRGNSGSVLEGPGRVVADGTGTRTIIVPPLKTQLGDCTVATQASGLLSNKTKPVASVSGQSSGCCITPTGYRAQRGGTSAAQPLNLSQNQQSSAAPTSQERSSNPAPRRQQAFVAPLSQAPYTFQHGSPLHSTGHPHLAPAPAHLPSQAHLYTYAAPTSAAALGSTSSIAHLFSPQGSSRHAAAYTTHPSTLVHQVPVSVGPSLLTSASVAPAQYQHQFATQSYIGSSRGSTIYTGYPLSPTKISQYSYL
Test [13] shares this target. The settings on record: at 1 µM.
In test [14] the target is T2, Homeodomain-interacting protein kinase 4 (Homo sapiens) (UniProt Q8NE63).
T2 sequence (whole entry): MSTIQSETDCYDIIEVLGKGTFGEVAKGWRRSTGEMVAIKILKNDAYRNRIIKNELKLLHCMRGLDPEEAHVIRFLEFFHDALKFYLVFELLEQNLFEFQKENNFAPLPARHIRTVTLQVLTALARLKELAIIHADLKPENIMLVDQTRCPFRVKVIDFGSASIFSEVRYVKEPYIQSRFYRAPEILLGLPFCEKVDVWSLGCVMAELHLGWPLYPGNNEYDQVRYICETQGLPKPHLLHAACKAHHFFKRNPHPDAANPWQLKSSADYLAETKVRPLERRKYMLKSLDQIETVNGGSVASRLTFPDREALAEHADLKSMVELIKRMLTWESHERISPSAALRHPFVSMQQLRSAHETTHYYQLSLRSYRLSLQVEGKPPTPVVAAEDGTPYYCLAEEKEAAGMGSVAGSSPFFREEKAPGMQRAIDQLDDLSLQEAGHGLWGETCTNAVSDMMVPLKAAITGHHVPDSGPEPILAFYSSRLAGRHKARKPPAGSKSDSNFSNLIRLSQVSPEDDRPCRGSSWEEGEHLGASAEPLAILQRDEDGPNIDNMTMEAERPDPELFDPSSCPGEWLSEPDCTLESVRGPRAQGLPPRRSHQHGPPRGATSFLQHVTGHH
To be noted: at 0.1 µM.

Test [15] addresses T2, Homeodomain-interacting protein kinase 4 (Homo sapiens). The settings on record: at 1 µM.
Test [16] deals with Mitogen-activated protein kinase 9 (Homo sapiens) (UniProt P45984). The settings on record: at 0.1 µM.
Mitogen-activated protein kinase 9 (Homo sapiens), sequence (P45984 whole entry, looked up): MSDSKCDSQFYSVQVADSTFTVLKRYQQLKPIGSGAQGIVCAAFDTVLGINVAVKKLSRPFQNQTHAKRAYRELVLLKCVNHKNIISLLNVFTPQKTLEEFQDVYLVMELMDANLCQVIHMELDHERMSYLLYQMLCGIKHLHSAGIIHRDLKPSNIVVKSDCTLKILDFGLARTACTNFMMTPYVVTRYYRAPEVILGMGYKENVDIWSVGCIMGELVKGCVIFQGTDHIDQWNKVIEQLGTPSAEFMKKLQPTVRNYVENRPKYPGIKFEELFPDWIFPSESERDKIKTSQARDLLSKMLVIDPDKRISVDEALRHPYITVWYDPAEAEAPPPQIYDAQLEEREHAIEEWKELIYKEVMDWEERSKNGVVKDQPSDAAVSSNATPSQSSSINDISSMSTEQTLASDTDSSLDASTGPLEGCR
Test [17] has the same target. To be noted: at 1 µM.
Test [18] deals with Mitogen-activated protein kinase 1 (Homo sapiens) (UniProt P28482). To be noted: at 0.1 µM.
Mitogen-activated protein kinase 1 (Homo sapiens), sequence (P28482 whole entry): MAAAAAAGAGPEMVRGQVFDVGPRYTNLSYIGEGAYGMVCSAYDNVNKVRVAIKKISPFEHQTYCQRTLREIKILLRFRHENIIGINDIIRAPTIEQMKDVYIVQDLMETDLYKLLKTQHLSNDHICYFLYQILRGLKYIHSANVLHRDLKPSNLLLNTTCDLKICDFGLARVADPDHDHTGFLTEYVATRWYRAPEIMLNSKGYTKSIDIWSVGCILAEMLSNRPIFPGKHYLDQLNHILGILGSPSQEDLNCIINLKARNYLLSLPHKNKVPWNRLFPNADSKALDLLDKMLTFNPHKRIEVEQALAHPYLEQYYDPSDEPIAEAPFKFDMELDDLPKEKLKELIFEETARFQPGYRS
The target is the same in test [19]. To be noted: at 1 µM.
Test [20] deals with Mitogen-activated protein kinase 3 (Homo sapiens) (UniProt P27361). The settings on record: at 0.1 µM.
Mitogen-activated protein kinase 3 (Homo sapiens), sequence (P27361 whole entry): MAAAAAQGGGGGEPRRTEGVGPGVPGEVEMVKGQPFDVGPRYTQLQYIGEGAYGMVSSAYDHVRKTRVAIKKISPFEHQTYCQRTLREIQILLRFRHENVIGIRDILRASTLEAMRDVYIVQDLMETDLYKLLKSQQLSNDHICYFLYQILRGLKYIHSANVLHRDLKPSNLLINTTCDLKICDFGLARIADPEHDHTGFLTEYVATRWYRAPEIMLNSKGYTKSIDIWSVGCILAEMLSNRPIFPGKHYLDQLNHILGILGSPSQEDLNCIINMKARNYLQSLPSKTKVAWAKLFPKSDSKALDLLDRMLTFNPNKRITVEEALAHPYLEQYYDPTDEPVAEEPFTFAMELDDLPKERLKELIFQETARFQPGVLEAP

Dual specificity protein kinase CLK3 (Homo sapiens), sequence (P49761 whole entry, looked up): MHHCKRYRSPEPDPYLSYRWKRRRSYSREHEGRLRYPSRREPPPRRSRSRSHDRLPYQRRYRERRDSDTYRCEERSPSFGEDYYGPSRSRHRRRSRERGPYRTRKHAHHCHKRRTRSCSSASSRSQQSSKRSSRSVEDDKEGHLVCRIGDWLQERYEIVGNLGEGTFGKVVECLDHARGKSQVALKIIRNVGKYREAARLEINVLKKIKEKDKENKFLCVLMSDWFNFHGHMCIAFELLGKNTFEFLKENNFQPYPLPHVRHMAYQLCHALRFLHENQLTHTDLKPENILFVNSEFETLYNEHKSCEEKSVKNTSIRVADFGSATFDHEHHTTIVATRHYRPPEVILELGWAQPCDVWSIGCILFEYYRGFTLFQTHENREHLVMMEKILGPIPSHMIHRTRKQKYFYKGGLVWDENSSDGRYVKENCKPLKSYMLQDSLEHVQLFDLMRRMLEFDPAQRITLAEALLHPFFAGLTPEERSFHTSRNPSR

What is called inhibition is the change of the read-out against control, counted positive when it falls. Consider `Cc1ccc2c(-c3ccnc(Nc4ccc5c(c4)OCCO5)n3)c(-c3ccc(C(F)(F)F)cc3)nn2n1`, for which the inhibition in [1] is 0.07%; in [2] it was 0.1%; in [3] it was 2%; in test [4], -0.58%; in [5] it was 1.39%; in test [6] it was -0.27%. Besides, the inhibition in test [7] was -1.15%; in test [8], 5.44%; in [9], 10.5%; in [10], 4.65%; in test [11], 10.2%; in test [12], -4.36%. In addition, the inhibition in [13] was 0.03%; in [14], -0.51%; in test [15], -0.85%; in [16], -0.33%; in test [17] it was 4.2%; in test [18], 1.99%. For the same compound, the inhibition in test [19] worked out at 2.01%; in test [20] it was 2.57%.

Turning to `COc1ccc2ncnc(Nc3ccc(OCc4ccccc4)cc3)c2c1`, the inhibition in [1] is 1.64%; in test [2], 1.05%; in [3], 3.73%; in test [4], -0.87%; in test [5], 1.35%; in test [6], 1.27%. In addition, the inhibition in test [7] came to 2.65%; in test [8] it was 1.55%; in [9] it was 4.44%; in [10] it was 1.06%; in test [11] it was 0.7%; in test [12], 0.26%. Also, the inhibition stood at 3.41% in [13]; 0.67% in test [14]; 1.18% in [15]; 3.85% in test [16]; 2.97% in test [17]; 2.37% in test [18]. Further, the inhibition stood at 2.37% in [19] and 4.06% in test [20].

As to `[O-][S+]1CCN(Cc2ccc(-c3ccc4ncnc(Nc5ccc(OCc6ccccc6)c(Cl)c5)c4c3)o2)CC1`, the inhibition in [1] is -0.64%; in test [2], 1.81%; in [3], 2.81%; in test [4], 0.05%; in [5], 0.51%; in test [6], 1.29%. Also, the inhibition in test [7] is 0.17%; in test [8], 1.1%; in [9], 1.03%; in test [10], 0.33%; in test [11], 1.33%; in test [12] it was -1.84%. Besides, the inhibition is 0.05% in [13]; 0.81% in test [14]; 2.27% in test [15]; -0.11% in test [16]; 2.26% in test [17]; 3.15% in [18]. In addition, the inhibition in [19] was determined as 4.09%; in test [20], 1.32%.

Regarding `COc1cc2ncnc(Nc3ccc4c(cnn4Cc4ccccc4)c3)c2cc1OC`, the inhibition is 0.4% in test [1]; 2.51% in test [2]; 2.6% in test [3]; -2.48% in test [4]; 0.09% in test [5]; 2.37% in test [6]. Also, the inhibition was 2.95% in [7]; 4.71% in test [8]; 6.57% in test [9]; 4.13% in test [10]; 7.35% in test [11]; -5.38% in test [12]. Further, the inhibition in [13] is -0.46%; in test [14], -0.51%; in [15], 0.79%; in test [16] it was 0.52%; in test [17], 1.98%; in test [18] it was 2.88%. Besides, the inhibition was found to be 4.22% in test [19] and 1.19% in [20].

With `Cc1cc(O)cc(C)c1/C=C/c1cncc(C(=O)N(C)C)c1`, the inhibition came to 1.59% in [1]; 1.64% in test [2]; 3.33% in test [3]; 1.15% in [4]; 2% in [5]; 2.94% in [6]. In addition, the inhibition in test [7] is 3.72%; in [8], 6.93%; in test [9], 10.2%; in test [10] it was 6.11%; in test [11], 9.44%; in test [12] it was 0.32%. Moreover, the inhibition in [13] was 4.88%; in [14] it was 4.28%; in test [15], 7.94%; in test [16] it was -0.29%; in [17] it was 2.38%; in [18] it was 2.76%. Moreover, the inhibition in [19] was determined as 2.51%; in test [20], 3.48%.

With `N#Cc1c(NC(=O)c2ccccc2F)sc2c1CCCC2`, the inhibition is -0.09% in [1]; -0.74% in [2]; 1.91% in test [3]; 0.18% in [4]; 0.36% in test [5]; -2% in test [6]. The inhibition in [7] is -2.88%; in test [8] it was -0.74%; in [9], 0.03%; in test [10] it was -0.5%; in test [11], -0.09%; in test [12], -4.32%. Moreover, the inhibition is -0.26% in [13]; -0.44% in [14]; 1.41% in [15]; -2.15% in [16]; 2.33% in test [17]; -0.94% in test [18]. For the same compound, the inhibition in test [19] is -1.13%; in test [20], -1.39%.

As for `COC(=O)Nc1nc2cc(Oc3ccc(NC(=O)Nc4cccc(Br)c4)cc3)ccc2[nH]1`, the inhibition in test [1] was 1.74%; in test [2], 1.12%; in test [3] it was 2.3%; in test [4], 0.23%; in test [5], 1.17%; in [6], 3.11%. In addition, the inhibition was 3.59% in [7]; 2.27% in [8]; 5.24% in test [9]; 1.01% in [10]; 6.86% in test [11]; -0.71% in test [12]. In addition, the inhibition in [13] amounted to 2.41%; in test [14] it was 8.37%; in test [15] it was 19.5%; in test [16] it was 3.12%; in test [17], 4.83%; in test [18], 2.82%. Also, the inhibition in test [19] was found to be 2.49%; in test [20] it was 2.94%.
